# Experimental data published in PubChem BioAssay (NCATS).
# Inconclusive results are not listed. Activity calls are given as the source filed them. Calls come from the whole dose curve; as a rule, active = well fitted activation curve with a large enough effect; inconclusive = small, poorly fitted or top-dose-only effect; inactive = no such curve, though single readings can be large or run the other way.
# Target: Cellular tumor antigen p53 (Homo sapiens) (UniProt P04637)
# Assay: Primary qHTS for small molecule compounds that upregulate eGFP-tagged delta133p53alpha (in N-terminal) cells. (AID 2060322); note: nearly all actives have a fitted effect of over 75% in size;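 for activation: series mostly up to about 56 µM; 0% = DMSO vehicle and 100% = reference activator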
# Conditions: NCI-H358 eGFP-delta133p53alpha fluorescence, 24 h; activation: hits give high values
# Method in brief: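 NCI-H358 cells pre-induced 24 h with 10 ng/ml doxycycline to express N-terminal eGFP-delta133p53alpha, then dosed 24 h at 37C without doxycycline; fixed, Hoechst-stained, GFP intensity by laser scanning cytometry, normalized to DMSO (0%) and 57.5 uM 5-azacytidine (100%).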
# Potency is the fitted concentration of half-maximal effect.
# Sequence of Cellular tumor antigen p53 (Homo sapiens) (P04637 whole entry, looked up): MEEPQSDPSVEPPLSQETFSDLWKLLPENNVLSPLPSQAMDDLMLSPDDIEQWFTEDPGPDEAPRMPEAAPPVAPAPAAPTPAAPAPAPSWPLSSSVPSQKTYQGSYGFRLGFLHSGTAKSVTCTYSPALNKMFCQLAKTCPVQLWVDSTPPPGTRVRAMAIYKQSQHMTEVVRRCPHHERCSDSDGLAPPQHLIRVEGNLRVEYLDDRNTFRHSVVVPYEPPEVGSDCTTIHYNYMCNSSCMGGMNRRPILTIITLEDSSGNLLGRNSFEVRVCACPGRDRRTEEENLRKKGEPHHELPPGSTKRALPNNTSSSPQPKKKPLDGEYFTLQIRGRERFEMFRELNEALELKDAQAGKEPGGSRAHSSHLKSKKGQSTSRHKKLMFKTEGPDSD
SMILES,Potency,activation
FC(F)(F)c1ccc(C=Cc2nc(COc3ccc(CCCCn4ccnn4)cc3)co2)cc1,24.3 µM (active),–
c1ccc2c(CC3=NCCN3)cccc2c1,–,-10% (inactive)
COc1ccc(-c2ccc(-c3cn(C(=O)N4CCCCC4c4ccccc4)nn3)cc2)cc1 (centres undefined),–,-8.11% (inactive)
CCN(CC)CCNC(=O)c1cc(Br)c(N)cc1OC,–,13% (inactive)
O=C(O)[C@H](O)c1ccccc1,–,-6.21% (inactive)
COc1cc(O)cc(O)c1,–,-1.67% (inactive)
CC(C)(c1ccc(O)cc1)c1ccc(O)cc1,–,-17.5% (inactive)
COc1ccc(/C(C)=C/C(=O)O)c(OC)c1,–,-10.7% (inactive)
c1ccc(CC2=NCCN2)cc1,–,-3.95% (inactive)
CC(NC(CCc1ccccc1)C(=O)O)C(=O)N1C(=O)N(C)CC1C(=O)O (centres undefined),–,-13.4% (inactive)
CCN(CC)C(=O)/C(C#N)=C/c1cc(O)c(O)c([N+](=O)[O-])c1,–,-3.95% (inactive)
CC(C)=CCC1C(=O)N(c2ccccc2)N(c2ccccc2)C1=O,–,-15.3% (inactive)
Clc1ccc(-c2nc3sccn3c2C=NOCc2ccc(Cl)c(Cl)c2)cc1,–,-15.4% (inactive)
CC(C)n1c(/C=C/[C@@H](O)C[C@@H](O)CC(=O)O)c(-c2ccc(F)cc2)c2ccccc21,–,-1.69% (inactive)
N#CC(=C(O)c1ccc(Cl)cc1Cl)c1nc2cc(Cl)ccc2c(=O)[nH]1,–,7.18% (inactive)
Cc1cc(OI)c(C(C)C)cc1-c1cc(C(C)C)c(OI)cc1C,–,17.5% (inactive)
CCCCCCCC(=O)[O-].CCCCCCCC(=O)[O-].[Zn+2],–,14.1% (inactive)
Nc1ncnc(Nc2ccccc2)n1,–,-16.7% (inactive)
CN(C/C=C/C#CC(C)(C)C)Cc1cccc2ccccc12,–,-0.565% (inactive)
C[C@@H]1C[C@H]2[C@@H]3CCC4=CC(=O)C=C[C@]4(C)[C@@]3(F)[C@@H](O)C[C@]2(C)[C@@]1(O)C(=O)COC(=O)c1ccncc1,–,-8.37% (inactive)

SMILES,Potency,activation
Cc1cc(-n2nc3ccc(Cl)cc3n2)c(O)c(C(C)(C)C)c1,–,19.8% (inactive)
CCC(Cc1c(I)cc(I)c(N)c1I)C(=O)O (centres undefined),–,29.9% (inactive)
O=C(c1ccc(F)c(F)c1Nc1ccc(I)cc1F)N1CC(O)([C@H]2CCCCN2)C1,–,17.1% (inactive)
Cc1ncc(CO)c(CN)c1O,–,16.4% (inactive)
CC[C@H]1OC(=O)[C@H](C)[C@@H](O[C@H]2C[C@@](C)(OC)[C@@H](O)[C@H](C)O2)[C@H](C)[C@@H](O[C@@H]2O[C@H](C)C[C@H](N(C)C)[C@@H]2O)[C@](C)(OC)C[C@@H](C)C(=O)[C@H](C)[C@@H](O)[C@]1(C)O,–,-25.1% (inactive)
O=C(O)P(=O)(O)O,–,-13% (inactive)
CC(C)(C)c1nnc(NS(=O)(=O)c2ccc(N)cc2)s1,–,-16.7% (inactive)
Nc1ccc([N+](=O)[O-])cc1O,–,-7.53% (inactive)
NCC(=O)CCC(=O)O,–,-14.1% (inactive)
CCCNC(C)C(=O)Nc1c(C)csc1C(=O)OC (centres undefined),–,-37.9% (inactive)
CC(C)CCCC(C)N (centres undefined),–,0.565% (inactive)
OCc1cccnc1,–,-5.02% (inactive)
CCN(CC)CCOC(=O)C(Cc1cccc2ccccc12)CC1CCCO1 (centres undefined),–,-0.837% (inactive)
Cn1c(=O)c2c(ncn2CC(=O)O)n(C)c1=O,–,1.69% (inactive)
Nc1nc2ccc(Cl)cc2c2nc(-c3ccco3)nn12,1.69 µM (active),–
CCCC(CCC)(C(=O)OCC)C(=O)OCC,–,-3.95% (inactive)
CCCCCCCCCCCCCCCCCCOCC(O)CO (centres undefined),–,-16.4% (inactive)
C[N+]1(C)CCC(=C(c2ccccc2)c2ccccc2)CC1,–,28.8% (inactive)
O=[N+]([O-])c1cccc(S(=O)(=O)NCCNS(=O)(=O)c2cccc([N+](=O)[O-])c2)c1,–,24.3% (inactive)
